# A selection: hits, their analogues and other compounds. The true share with any hit is near 0.85%.
# FBPA coupling cs: counter-screen for Giardia aldolase inhibitors: coupling enzyme system. activity change, negative = inhibition, % at 58.2 µM, hits read low. AID 2472. coupling enzyme system counterscreen, AmpLite Red fluorescence. actives 0.67% (n = 290,000); in the data active means activity change below about -30%
#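 Final compound at 57.5 uM, incubated 10 min at RT with coupling enzyme reagent (glyceraldehyde-3-phosphate), then 20 min with substrate and AmpLite Red detection. Fluorescence read at 525/598 nm; tests interference with the coupling assay, not aldolase inhibition.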
# GAA inh: blocks human lysosomal alpha-glucosidase; purified human GAA, 4-MU-alpha-glucoside fluorescence; AID 1466; Potency, µM (series often up to 76.9 µM), for the others: at the top dose activity change, negative = inhibition, most hits filed as inhibitors; actives 0.005% (n = 200,000);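 further: potency means the concentration at half of the fitted maximal effect; plate controls were uninhibited enzyme wells for no effect and no-enzyme background for full effect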
#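 Enzyme (4 nM final) mixed with compound (up to 77 uM), then 4-MU-alpha-D-pyranoside (400 uM final) added; 20 min at room temperature, pH 5.0. Reaction stopped at pH 10, fluorescence read, AC50 derived by Hill fit.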
# GAA spleen mod: inhibitors or activators of human alpha-glucosidase in spleen homogenate; P10253; Potency, µM (doses to about 79.9 µM), inactives show top-dose activity change, negative = inhibition, most hits filed as inhibitors; human spleen homogenate, 4-MU-alpha-glucoside fluorescence; actives 0.006% (n = 240,000); AID 2112;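 further: potency means the concentration at half of the fitted maximal effect; 0% = enzyme with vehicle and -100% = no enzyme basal signal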
#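 Enzyme source: human spleen homogenate, 1 ug/well. Buffer 50 mM citric acid/K phosphate pH 5.0, 0.01% Tween-20. 4-MU-alpha-glucoside 1 mM; 37 C x 40 min; NaOH/glycine stop; fluorescence.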
# B2AR arrestin: beta2AR (human) beta-arrestin recruitment activity; P07550; beta-arrestin recruitment to beta2AR, cell-based reporter; Potency, µM (titrated, usually from 46.1 µM), inactives show top-dose activation, most hits filed as activators; actives 0.02% (n = 330,000); AID 492947;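 further: potency means the concentration at half of the fitted maximal effect; 0% = DMSO controls and full agonism = EC100 isoproterenol or metaproterenol; nearly all actives have a fitted effect of over 65% in size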
# Target sequence (P07550 whole entry, looked up): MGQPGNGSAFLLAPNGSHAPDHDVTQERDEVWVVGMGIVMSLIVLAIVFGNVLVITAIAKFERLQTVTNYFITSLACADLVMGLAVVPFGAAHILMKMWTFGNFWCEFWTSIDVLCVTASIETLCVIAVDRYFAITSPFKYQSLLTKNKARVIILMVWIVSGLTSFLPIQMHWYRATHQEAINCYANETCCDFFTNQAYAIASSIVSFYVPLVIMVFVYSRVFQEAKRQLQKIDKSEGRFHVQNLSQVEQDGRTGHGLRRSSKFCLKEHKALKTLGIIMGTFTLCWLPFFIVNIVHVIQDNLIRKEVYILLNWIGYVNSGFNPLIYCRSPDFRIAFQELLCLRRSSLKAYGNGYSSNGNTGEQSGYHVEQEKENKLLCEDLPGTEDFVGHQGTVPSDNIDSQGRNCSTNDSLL
# GAA glycogen mod: alters human alpha-glucosidase cleavage of glycogen. actives 0.38% (n = 300,000). AID 2100. recombinant GAA, glycogen substrate, Amplex Red glucose oxidase fluorescence. Potency, µM (highest dose often 76.4 µM), without a hit: top-dose activity change, negative = inhibition, usual class: inhibitors;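 further: potency means the concentration at half of the fitted maximal effect; 0% = full enzyme reaction and -100% = no-enzyme basal signal; the screen sought inhibitors and activators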
#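 Recombinant enzyme (4 nM final) with compounds titrated up to 77 uM and bovine liver glycogen (30 ug) in citrate pH 5.0, 0.01% Tween-20, 37 C 40 min. Released glucose detected by Amplex Red/glucose oxidase (Ex 573/Em 610); AC50 from Hill fits.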
# Starred values were filed as active, the others as inactive; ? = inconclusive; . = no result shown; [ ] = remark or other dose. Unless noted, the call rests on the fitted dose curve; in most records, active means well fitted curve in the direction sought with a large enough effect; inconclusive means small, poorly fitted or top-dose-only effect, or another doubt; inactive means no such curve, though single readings can be large; an effect the other way counts as inactive or inconclusive. Unless noted, on the % scale 0 is the no-effect control and ±100 the full control effect.
SMILES,FBPA coupling cs,GAA inh,GAA spleen mod,B2AR arrestin,GAA glycogen mod
COC(=O)N1[C@H]2CC[C@@]3(C)C=C(C)O[C@]1(C)C3c1ccccc12,-2.3,.,3.4%,.,.
CC(C)[C@H](NC(=O)[C@H](CCC(N)=O)NC(=O)CNC(=O)[C@@H]1CCCN1C(=O)[C@H](Cc1ccc(O)cc1)NC(=O)CN)C(=O)O,1.4,.,-1.8%,.,.
O=C(CSc1cn(CCNC(=O)c2ccccc2F)c2ccccc12)Nc1ccc2c(c1)OCCO2,.,.,.,.,7.8%[76.3 µM]
NNc1nc(Nc2ccc([N+](=O)[O-])cc2)nc(N2CCCCCC2)n1,0.5,.,.,-0.3%,?
C/C(=N\Nc1nc2ccccc2[nH]1)c1ccc2c(c1)OCCO2,2.4,-7.5%,1.2%,-0.6%,50.1µM*
CCOC(=O)NC1(NC(C)C)Oc2ccccc2O1,1.4,-8.1%,-2.9%,0.5%,11.3%
CCOC(=O)c1ccccc1N1C(=O)CSC1=S,-0.8,-0.3%,-6.3%,0.1%,28µM*
O=C1NC(=O)/C(=C\c2ccc(O)cc2O)S1,-9.2,?,-14.4%,0.2%,2.82µM*
O=c1c(O[C@@H]2O[C@H](CO)[C@H](O)[C@H](O)[C@H]2O)c(-c2ccc(O)c(O)c2)oc2cc(O)cc(O)c12,0.7,-6.5%[15.4 µM],?,-0.2%,6.31µM*
CCOC(=O)N1CCC(NC(=O)c2oc3c(c2C)-c2[nH]ncc2CC3)CC1,-40.8*,-4.1%,-3.4%,0.5%,9.8%
Cc1ccc(C)c(NC(=O)CSc2cn(CC(=O)N3CCCC3)c3ccccc23)c1,.,.,.,.,-4.2%[76.3 µM]
O=C1/C(=C\c2ccc(O)c(O)c2)N=C2CCCCCN12,-4.3,.,-7.5%,0.1%,7.08µM*
C=C1CCN(C(CC(C)C)C(=O)NN2CCOCC2)S(=O)(=O)c2ccccc21 (configuration not stated),1.3,.,-4.6%,.,.
CC1(C)C=C2C(=NN(c3ccccc3)C(N)=C2C#N)CO1,-62.1*,.,.,-0.4%,.
CCOC(=O)c1c(/N=C/c2ccc(C)cc2O)sc2c1CCC2,-1.7,2.3%,-0.4%,-0.5%,14.1µM*
O=C(c1ccco1)c1coc2c1cc(O)c1ccccc12,-31.0*,8.1%,3.7%,-0.6%,-16.9%
O=C1OC2(CCCCC2)OC(=O)C1=CNc1ccc2c(c1)OCO2,-9.9,-4.2%,-1.1%,0.1%,1.2%
CC(C)Cn1c(N)c(C(=O)NCC2CCCO2)c2nc3ccccc3nc21 (configuration not stated),-47.4*,?,16.7%,0.1%,-13.2%
COc1cc2c(-c3ccc(C)cc3)nc3c(c(C)nn3-c3ccccc3)c2cc1OC,.,.,.,.,16.1%[76.3 µM]
O=C(Nc1cccc2nsnc12)c1ccc(-c2cccc(Cl)c2)o1,-39.8*,2.8%,3.0%,0.4%,7.9%
CNS(=O)(=O)c1cc(-c2nnc(Nc3cc(C)ccc3C)c3ccccc23)ccc1C,.,.,.,.,-7.1%[76.3 µM]
Cc1ccccc1N/C(=N/S(=O)(=O)c1ccccc1)c1ccc(F)cc1,-0.2,.,2.6%,-0.6%,-7.6%
COc1cc(/C=N/NC(=O)c2nonc2C)ccc1O,-0.8,?,-1.7%,-0.1%,?
Cc1oc2ccc(O)c(CN(C)Cc3ccccc3)c2c1C(=O)Nc1cccc(Cl)c1C,.,.,.,.,5.7%[76.3 µM]
Cc1cn2c(-c3cccnc3)nnc2s1,2.6,?,-1.7%,0.0%,5.9%
SMILES,FBPA coupling cs,GAA inh,GAA spleen mod,B2AR arrestin,GAA glycogen mod
Cc1ccc(-n2nc(C)c3c2OC(N)=C(C#N)C3c2ccoc2)cc1 (configuration not stated),-13.0,-3.8%,-3.5%,3.4%,22.4µM*
CC(C)Oc1ccc(CNC(=O)c2ccc(NC(=O)N3CC(C)Sc4ccccc43)cc2)cc1 (configuration not stated),.,.,.,.,-7.0%[76.3 µM]
CCOc1cc(NC2CS(=O)(=O)CC2O)c(OCC)cc1NC(=O)c1ccccc1 (configuration not stated),-41.0*,-6.0%,-8.5%,-0.9%,?
Cc1c(NCc2cc(Cl)ccc2O)c(=O)n(-c2ccccc2)n1C,.,10.8%,-3.2%,4.6%,12.6µM*
Oc1ccc(O)c(Cc2nc3ccccc3s2)c1,-0.4,-18.0%,-3.5%,0.1%,5.62µM*
COCCn1c(SCC(=O)NN2C(=O)NC(C)(c3ccccc3)C2=O)nnc1-c1ccncc1 (configuration not stated),.,.,.,0.1%,.
O=C1c2ccccc2C(=O)N1Cc1cc(Cl)c(O)c([N+](=O)[O-])c1,11.1,.,.,-0.5%,-0.4%
CC(C)Nc1nc(-c2ccccc2)nc(-n2ccnc2)n1,-0.6,0.3%,3.0%,0.3%,6.2%
CC[C@H](C)[C@H](N)C(=O)N[C@@H](CC(N)=O)C(=O)N1CCC[C@H]1C(=O)N[C@H](C(=O)N[C@@H](Cc1ccc(O)cc1)C(=O)N[C@@H](CCCN=C(N)N)C(=O)N[C@@H](CC(C)C)C(=O)N[C@@H](CCCN=C(N)N)C(=O)N[C@@H](Cc1ccc(O)cc1)C(N)=O)[C@@H](C)CC,-0.7,.,-7.6%,.,.
COCCn1c(N)c(S(=O)(=O)c2cccs2)c2nc3ccccc3nc21,-33.3*,?,-7.6%,-0.7%,0.9%
CC(=O)C1=C(c2ccc(Br)cc2)C(=O)c2ccccc2C1=O,-69.7*,-5.9%,-0.4%,0.1%,7.4%
C[C@@H](N)CCCP(=O)(O)O,.,.,-7.1%,.,.
C/C=C/C1=Cc2ccccc2C(CC(=O)OC)N1C(=O)OC (configuration not stated),-0.2,.,2.4%[17.4 µM],.,.
O=C1CC(=O)Nc2cc(S(=O)(=O)N3CCN(c4ccc([N+](=O)[O-])cc4)CC3)ccc2N1,2.0,.,.,-0.2%,.
CC1CN(c2oc(-c3ccccc3Cl)nc2C#N)CC(C)O1 (configuration not stated),-0.1,2.2%,2.8%,0.2%,12.7%
CCOC(=O)N1CCN(/[N+]([O-])=N/Oc2ccc([N+](=O)[O-])cc2[N+](=O)[O-])CC1,3.9,.,-5.5%,.,.
O=C1C(=O)N2C(=C1C(=O)N1CCCCCC1)c1ccccc1CC21CCCC1,-17.6,3.8%[15.4 µM],-10.1%,-0.3%,4.1%
CCCNC(=O)OC[C@@H]1O[C@H](CCO/N=C\[C@@H](OC)[C@H](C)/C=C\CC(=O)OC)C=C[C@@H]1Oc1ccc(OC)cc1,5.4,.,-0.4%[17.4 µM],.,.
N#CC(C(=S)Nc1ccccc1)c1nc2ccccc2[nH]1 (configuration not stated),-0.2,.,-16.9%,1.78µM*,?
CCCCNC(=O)CSc1nc2ccc(N3CCOCC3)cc2c(=O)n1Cc1ccc(OC)cc1,-30.7*,12.5%,-5.9%,0.4%,-5.0%
CC1=C(C#N)C(=O)N(C2CCS(=O)(=O)C2)C(=O)/C1=C\c1ccco1 (configuration not stated),-30.6*,.,-2.3%,0.4%,-12.6%
Cc1cccc(N2CC(C(=O)Nc3nnc(SCC(=O)Nc4cc(C)on4)s3)CC2=O)c1 (configuration not stated),-43.9*,4.3%,7.4%,-0.1%,5.2%
CC(=O)Nc1cc(C(C)C)c(O)c(C(C)C)c1,1.9,-8.1%,-5.7%,0.3%,11.1µM*
Cc1c(N)cc(N)cc1C(=O)O,-34.7*,.,-1.0%,-0.2%,-20.5%
CCOc1ccc(N=c2scc(-c3ccccc3)n2CCO)cc1,0.6,-9.1%,-21.7%,0.3%,10.4%

# High-throughput results deposited in PubChem by National Center for Advancing Translational Sciences (NCATS).
